Consider 40 compounds from the supplement of paper PMC6124720.

Structures can show the parent of a compound that is named as a salt.
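Also: biolog Phenotype Microarray plates PM21–25, OD595 followed daily over 11 days, growth curves converted to index, mean of two independent experiments.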

The subject of the experiment is Pseudogymnoascus destructans 20631-21. Description: growth activity index (DuctApe, 0 = no growth, 9 = maximal growth) (index 0-9); higher = more fungal growth (less inhibition), active = 0 or less; extreme values may be limits of the assay. The note with it: concentration level (1-4, increasing; Biolog proprietary): 2; temperature: 13 °C; YPD.
Take `O.O=S(=O)([O-])[O-].O=S(=O)([O-])[O-].O=S(=O)([O-])[O-].[Al+3].[Al+3]` [Aluminum sulfate] (Biolog plate: PM24): the growth activity index was 4 (inactive).

On to `N=C(N)N` [Guanidine hydrochloride] (Biolog plate: PM21), for which the growth activity index is 5 (inactive).

As to `N=C(N)c1ccc(OCCCCCOc2ccc(C(=N)N)cc2)cc1` [Pentamidine Isethionate] (Biolog plate: PM24), the growth activity index was 5.33 (inactive).

Consider `O=C(O)CN(CCN(CC(=O)O)CC(=O)O)CC(=O)O` (Biolog plate: PM21), for which the growth activity index was 5 (inactive).

With `CC(CN1c2ccccc2Sc2ccccc21)N(C)C` (stereo not given) [Promethazine] (Biolog plate: PM21), the growth activity index was 0 (active).

Consider `O=P(O)(O)OP(=O)(O)O` [Sodium pyrophosphate] (Biolog plate: PM24), for which the growth activity index was 4.67 (inactive).

Consider `Clc1ccc(COC(Cn2ccnc2)c2ccc(Cl)cc2Cl)c(Cl)c1` (stereo not given) [Miconazole Nitrate] (Biolog plate: PM24), for which the growth activity index is 0.333 (inactive).

Consider `O=c1[nH]c(=O)n([C@H]2C[C@H](O)[C@@H](CO)O2)cc1F` [Fluorodeoxyuridine] (Biolog plate: PM25), for which the growth activity index is 3.67 (inactive).

For the compound `CCCCCCCCCCCC[N+](C)(C)CCOc1ccccc1` [Domiphen bromide] (Biolog plate: PM21), the growth activity index was 2 (inactive).

For the compound `CN[C@@H]1[C@@H](O[C@H]2O[C@H](CO)[C@@H](N)[C@H](O)[C@H]2O)OC2C[C@@H](N)[C@@H](O[C@H]3[C@H](O)[C@@H](O)[C@H](N)C[C@@H]3N)OC2[C@@H]1O` (stereo not given in full) [Apramycin] (Biolog plate: PM24), the growth activity index was 4.33 (inactive).

On to `NO` [Hydroxylamine] (Biolog plate: PM23), for which the growth activity index was 4 (inactive).

As to `CO/N=C(\C(=O)N[C@@H]1C(=O)N2C(C(=O)O)=C(CSc3nc(=O)c(O)nn3C)CS[C@H]12)c1csc(N)n1` [Ceftriaxone] (Biolog plate: PM22), the growth activity index was 0 (active).

With `NC[C@H]1O[C@H](O[C@H]2[C@H](O)[C@@H](O[C@H]3O[C@H](CO)[C@@H](O)[C@H](N)[C@H]3O)[C@H](N)C[C@@H]2N)[C@H](O)[C@@H](O)[C@@H]1O` [Kanamycin] (Biolog plate: PM25), the growth activity index was 5 (inactive).

Consider `OCC1OC(O)CC(O)C1O` [2-Deoxy-D-glucose] (Biolog plate: PM23), for which the growth activity index is 5 (inactive).

On to `CCCCCCCC(=O)[O-].[Na+]` [Sodium Caprylate] (Biolog plate: PM23), for which the growth activity index was 3.33 (inactive).

Turning to `[Cl][Co][Cl]` [Cobalt (II) chloride] (Biolog plate: PM23), the growth activity index is 4 (inactive).

For the compound `O=S(=O)([O-])[O-].[Cu+2]` [Copper (II) sulfate] (Biolog plate: PM21), the growth activity index is 6 (inactive).

For `C=C(CC[C@]12O[C@H](C(=O)O)[C@@](O)(C(=O)O)[C@](C(=O)O)(O1)[C@H](OC(=O)/C=C/[C@@H](C)C[C@@H](C)CC)[C@H]2O)[C@@H](OC(C)=O)[C@H](C)Cc1ccccc1` [Zaragozic acid A] (Biolog plate: PM24), the growth activity index is 5.33 (inactive).

On to `c1ccc(-c2nn(-c3ccccc3)[n+](-c3cccc4ccccc34)n2)cc1` [Tetrazolium violet] (Biolog plate: PM25), for which the growth activity index is 3 (inactive).

For `[Cl-].[Li+]` [Lithium chloride] (Biolog plate: PM22), the growth activity index is 0 (active).

`Nc1c2ccccc2nc2ccccc12` [9-Aminoacridine] (Biolog plate: PM24): the growth activity index was 5.33 (inactive).

Consider `O=S(O)(O)=S` [Sodium Thiosulfate] (Biolog plate: PM23), for which the growth activity index was 4.33 (inactive).

In the case of `[Cl][Cu][Cl]` [Cupric chloride] (Biolog plate: PM23), the growth activity index was 5.33 (inactive).

On to `CSc1ccc2c(c1)N(CCC1CCCCN1C)c1ccccc1S2` (stereo not given) [Thioridazine] (Biolog plate: PM24), for which the growth activity index is 1.33 (inactive).

Consider `O.O.O.O.O.O.[Cl-].[Cl-].[Mg+2]` [Magnesium chloride] (Biolog plate: PM21), for which the growth activity index was 4 (inactive).

`NC(N)=S` [Thiourea] (Biolog plate: PM21): the growth activity index is 0 (active).

In the case of `CN1CCN(CCCN2c3ccccc3Sc3ccc(C(F)(F)F)cc32)CC1` [Trifluoperazine] (Biolog plate: PM21), the growth activity index is 0.25 (inactive).

For the compound `Nc1[nH]c(=O)ncc1F` [5-Fluorocytosine] (Biolog plate: PM25), the growth activity index was 4 (inactive).

As for `NCC(=O)NO` [Glycine hydroxamate] (Biolog plate: PM22), the growth activity index was 3.67 (inactive).

Regarding `O=NO` [Sodium Nitrite] (Biolog plate: PM23), the growth activity index is 2.67 (inactive).

For the compound `O=C(O)/C=C/c1ccccc1` [Cinnamic acid] (Biolog plate: PM25), the growth activity index is 4.67 (inactive).

For the compound `O=C(O)CC(O)C(=O)O` (stereo not given) [Malic acid] (Biolog plate: PM25), the growth activity index is 5 (inactive).

Take `CN(C)[C@@H]1C(O)=C(C(N)=O)C(=O)[C@@]2(O)C(O)=C3C(=O)c4c(O)ccc(Cl)c4[C@@](C)(O)[C@H]3C[C@@H]12` [Chlortetracycline] (Biolog plate: PM24): the growth activity index was 4.33 (inactive).

Turning to `CC(=O)OCC1=C(C(=O)O)N2C(=O)[C@@H](NC(=O)Cc3cccs3)[C@H]2SC1` [Cephalotin] (Biolog plate: PM22), the growth activity index was 5 (inactive).

Turning to `NC(CO)C(=O)NO` (racemic) [DL-Serine hydroxamate] (Biolog plate: PM22), the growth activity index was 4 (inactive).

Take `NC[C@H]1O[C@H](O[C@H]2[C@H](O)[C@@H](O[C@H]3O[C@H](CO)[C@@H](O)[C@H](N)[C@H]3O)[C@H](N)C[C@@H]2N)[C@H](N)C[C@@H]1O` [Tobramycin] (Biolog plate: PM25): the growth activity index was 5 (inactive).

For `NCC(=O)O` [Glycine hydrochloride] (Biolog plate: PM23), the growth activity index is 4 (inactive).

Consider `C[C@H]1c2cccc(O)c2C(=O)C2=C(O)[C@]3(O)C(=O)C(C(N)=O)=C(O)[C@@H](N(C)C)[C@@H]3[C@@H](O)[C@@H]21` [Doxycycline] (Biolog plate: PM23), for which the growth activity index is 5 (inactive).

For the compound `O=c1[nH]cc(F)c(=O)[nH]1` [5-Fluorouracil] (Biolog plate: PM25), the growth activity index is 5 (inactive).

As to `On1ccccc1=S` [1-Hydroxypyridine-2-thione (pyrithione)] (Biolog plate: PM21), the growth activity index is 4 (inactive).
